Here are results for five compounds from PubChem BioAssay AID1542 (National Center for Advancing Translational Sciences (NCATS), 2009).

Records with an inconclusive call do not appear. A number with no mark means an inactive call. Calls come from the whole dose curve; as a rule, active = well fitted curve in the direction sought with a large enough effect; inconclusive = small, poorly fitted or top-dose-only effect, or effect the other way, or another doubt; inactive = no such curve, though single readings can be large or run the other way.

The target of the assay is Pyruvate kinase PKM (Homo sapiens) (UniProt P14618). Kind of assay: Secondary assay for Activators of Human Pyruvate Kinase M1 isoform. To be noted: purified hPK-M1, LDH-coupled NADH fluorescence kinetic; series mostly up to 57.5 µM; activity change, positive = activation: at the top concentration. From the text: Confirmatory assay NIH Chemical Genomics Center [NCGC] Matthew G. Vander Heiden, M.D., Ph.D. [Harvard Medical School, 77 Avenue Louis Pasteur, Boston, MA 02115] NCGC Assay Overview: Human pyruvate kinase […] (hPK-M1)enzyme was supplied as a highly purified (>95% pure) preparation from Harvard Medical School and a secondary assay was used to evaluate compounds. This assay couples the formation of pyruvate from hPK-R using lactate dehydrogenase (LDH) and NADH. The depletion of NADH is followed in a fluorescent-based kinetic assay that follows the formation of pyruvate to lactate, as catalyzed LDH. Pyruvate kinase substrates, PEP and ADP, were present in the assay at 0.1 mM and 4 mM respectively. In this kinetic assay initial rates were determined by following the fluorescence of NADH depletion.
Chain of Pyruvate kinase PKM (Homo sapiens) (P14618 whole entry, looked up, canonical isoform): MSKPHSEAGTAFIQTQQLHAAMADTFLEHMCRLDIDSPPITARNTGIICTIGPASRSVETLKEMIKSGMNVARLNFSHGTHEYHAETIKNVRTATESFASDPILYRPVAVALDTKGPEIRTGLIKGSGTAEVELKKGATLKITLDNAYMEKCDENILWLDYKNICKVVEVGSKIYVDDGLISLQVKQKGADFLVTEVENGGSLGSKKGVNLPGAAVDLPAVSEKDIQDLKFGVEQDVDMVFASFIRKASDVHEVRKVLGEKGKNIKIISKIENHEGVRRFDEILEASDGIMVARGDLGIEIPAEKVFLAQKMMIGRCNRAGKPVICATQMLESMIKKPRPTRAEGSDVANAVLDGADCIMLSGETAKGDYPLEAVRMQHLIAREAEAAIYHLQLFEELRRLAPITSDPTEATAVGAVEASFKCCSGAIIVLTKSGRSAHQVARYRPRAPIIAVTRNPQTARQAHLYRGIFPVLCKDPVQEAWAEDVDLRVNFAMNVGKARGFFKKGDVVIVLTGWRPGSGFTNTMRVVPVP
NCGC Assay Protocol Summary: Three uL of substrate mix (final concentration, 50 mM Tris-Cl pH 8.0, 200 mM KCl, 15 mM MgCl2, 0.1 mM PEP, 4.0 mM ADP, and 0.2 mM NADH) was dispensed into black-solid 1536 well plates. 23 nL of compounds were delivered by a pin tool and 1 uL of enzyme mix (final concentrations, 10 nM hPK-M1 and 1 uM of LDH) was added. Plates were immediately placed in ViewLux (Perkin Elmer) and NADH fluorescence was determined at 30 second exposure intervals for between 3 and 6 minutes. Data were normalized to the uninhibited controls.
As for `Cc1cc2c(s1)c1cnn(Cc3c(F)cccc3Cl)c(=O)c1n2C`, the “activity change, positive = activation” value is 12.7%.

`O=S(=O)(c1ccc2nc(Cl)c(Cl)nc2c1)N1CCN(S(=O)(=O)c2c(F)cccc2F)CC1`: the “activity change, positive = activation” value is 17.4%.

Regarding `O=C(c1c(F)cccc1F)N1CCN(S(=O)(=O)c2ccc3c(c2)OCCO3)CC1`, the “activity change, positive = activation” value was 9.03%.

In the case of `O=C1CN(S(=O)(=O)c2c(F)cccc2F)CCN1S(=O)(=O)c1ccc2c(c1)OCCO2`, the “activity change, positive = activation” value was -4.39%.

As for `COC/C=C/c1cc(F)c(S(=O)(=O)N2CCN(S(=O)(=O)c3ccc4c(c3)OCCO4)CC2)cc1F`, the “activity change, positive = activation” value is -14.8%.
